The results in this text go back to PubChem BioAssay (NCI).

Structures are written as SMILES. About 83,000 compounds went through this panel and 20% of them were active in at least one assay; those are over-represented in the sample as a whole.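 Cell lines were cultured in 96-well plates, exposed to a single compound concentration, and assessed for percent growth 48 hours later.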 Unmarked numbers belong to inactive results. The source made the active and inactive calls. The calls were made as follows: active = growth percent below 10; inactive = the rest.

The subject of one assay is NCI-H23 lung. In words: NCI-60 one-dose screen, 48 h (100 = growth as untreated, 0 = no growth, -100 = all killed). The settings on record: 10 µM unless noted.
Take `CCOc1ccc(-n2nc(C(=O)Nc3cc(OC)c(OC)c(OC)c3)nc2-c2cc(OC)c(OC)c(OC)c2)cc1`: the growth is 85%. For the compound `C=C1C(=O)O[C@H]2[C@H]1CC/C(COC(=O)c1cc3cc(OC)ccc3[nH]1)=C\CC[C@@]1(C)O[C@@H]21`, the growth is -72.6% (active). Regarding `COc1cc(Nc2cc(C)nc(N3CCN(c4ccnc5cc(Cl)ccc45)CC3)n2)cc(OC)c1`, the growth was 9.55% (active).

`N#CN1CCC[C@H]1C(=O)N1CCc2c(-c3[nH]nc4ncccc34)cccc21`: the growth is 4.9% (active). For the compound `Cc1cc(C)nc(SC2=C(Nc3cccc(Cl)c3)C(=O)N(Cc3ccccc3)C2=O)n1`, the growth is 82% [30 µM]. On to `O=C(COc1cccc(/C=C2\COc3ccccc3C2=O)c1)Nc1nccs1`, for which the growth was 13.4%.

For the compound `C=C(C)C(=O)Nc1ccc(NC(C)C)cc1`, the growth was 113%.

The next assay deals with NCI-H226 lung. The description is as above. The settings on record: 10 µM unless noted.
On to `COc1cc(-c2nc(C(=O)NCC(=O)NO)nn2-c2ccc(Cl)cc2)cc(OC)c1OC`, for which the growth was 91.8%.

With `C=C1C(=O)O[C@H]2[C@H]1CC/C(C=Nc1ccc(C(F)(F)F)cc1N)=C\CC[C@@]1(C)O[C@@H]21`, the growth was 42.5%. Consider `CSc1nc(NCCO)c(C#N)c(-c2cccc([N+](=O)[O-])c2)n1`, for which the growth was 93.1%. As for `Cn1c(=O)[nH]c(=O)c2nc(CCC(=O)NCCC(=O)O)c(=O)[nH]c21`, the growth is 88.3%. For the compound `C=CC(=O)Nc1cccc(-c2nc(SC)nc(Nc3ccccc3OC)c2C#N)c1`, the growth is 34.3%. Take `CC1=C[C@H]2c3c(c(O)c(O)c4oc5c(C)cccc5c(=O)c34)[C@H](c3cc(O)c(O)c4oc5c(C)cccc5c(=O)c34)[C@H]2C(C)(C)C1`: the growth is 0.242% (active). Consider `COc1ccc(/C=C(\C#N)C(=O)Nc2cccc(Nc3nc(SC)nc(-c4cccc([N+](=O)[O-])c4)c3C#N)c2)cc1OC`, for which the growth is 91.8%.

Turning to `CCN(CC)c1ccc(/C=N\NC(=O)/C=C/C=C/c2ccc3c(c2)OCO3)c(O)c1`, the growth was 49.5%. Take `CC(C)(C)c1cc(/C=N\NC(=O)/C=C/C=C/c2ccc3c(c2)OCO3)c(O)c(C(C)(C)C)c1`: the growth is 75.9%. Regarding `CN(C)CCCNc1c2ccccc2nc2ccccc12`, the growth was 81.1%. The same measure, in the same setting: to `CN1CCN(c2nc(NCCCCNc3ccnc4cc(Cl)ccc34)c3ccccc3n2)CC1` belongs 98.7%; to `COc1cc2c(cc1-c1c(C)noc1C)ncc1nc(C3CCOCC3)n([C@@H](C)COC(F)F)c12`, 58.2%; to `CC(C)C[C@@H](NC(=O)[C@@H](Cc1ccccc1)NC(=O)c1cnccn1)B1Oc2ccc(C[C@H](NC(=O)[C@H](Cc3ccc4c(c3)OB([C@@H](CC(C)C)NC(=O)[C@@H](Cc3ccccc3)NC(=O)c3cnccn3)O4)NC(=O)[C@@H](N)CC3CCC4OB([C@@H](CC(C)C)NC(=O)[C@@H](CC5CCCCC5)NC(=O)C5CNCCN5)OC4C3)C(=O)NCCCC[C@@H]3NC(=O)[C@@H](Cc4ccccc4)NC(=O)[C@H](CC(=O)O)NC(=O)CNC(=O)[C@H](CCCNC(=N)N)NC3=O)cc2O1` (stereo partly specified), -50.2% (active). Turning to `CCc1nc(N)nc(N)c1C#CC(C)c1cc(-c2ccnc(C)c2)c2oc(C)nc2c1` (stereo unspecified), the growth was 44.7%. `COc1ccc(/C=C/c2nc3ccccc3nc2/C=C/c2ccc(OC)cc2)cc1`: the growth is 90.2%. With `Cc1nc(/N=C(\N)NC(=O)Nc2cccc([N+](=O)[O-])c2)sc1C`, the growth was 90.5%. Regarding `CCCCN(CCCC)CCCn1c(-c2ccccc2)ccc1-c1ccccc1`, the growth was 53.6%. `Oc1ccc(N=Cc2ccccc2O)cc1`: the growth was 113%. Turning to `NC(N)=N/N=C(/c1ccccc1)c1ccc(F)cc1`, the growth is 8.06% (active). Same read-out and setting: to `COc1ccc(Nc2nc(SC)nc(-c3cccc([N+](=O)[O-])c3)c2C#N)cc1` belongs 18.3%; to `COc1ccc(CCNc2nc3c(c(=O)n(Cc4ccc(Br)cc4)c(=O)n3C)n2C)cc1OC`, 86.6%; to `COc1cccc(Nc2nc(SC)nc(-c3cccc([N+](=O)[O-])c3)c2C#N)c1`, 19.3%. Same read-out and setting: the result for `CCCCC/C(C=C(C#N)C#N)=C/c1ccccc1` reads 116%; that for `Cn1c(=O)c2c(nc3n(-c4ccc(Cl)cc4Cl)c(Sc4nc(-c5ccccc5)c(C#N)c(=O)[nH]4)cn23)n(C)c1=O`, 56.4%. As to `Cc1ccc(C2=NN3C(C2)c2cc(Br)ccc2OC32CCN(Cc3ccccc3)CC2)o1` (stereo unspecified), the growth was 86.9%. As for `CCCCCCN(CCCCCC)C(=N)c1ccnc2ccccc12`, the growth is 89.2%.

Turning to `O=C1Nc2c(ccc(Cl)c2Cl)/C1=C\c1ccc(C(F)(F)F)cc1`, the growth is 59.1%. With `C=CC(=O)Nc1cccc(-c2nc(SC)nc(NCc3ccccc3)c2C#N)c1`, the growth is 46.8%. For the compound `CC1=CC(C)(C)Nc2ccc(Cc3ccc4c(c3)C(C)=CC(C)(C)N4)cc21`, the growth is 88.4%.

For `CCCN1CCN(c2ccc3nc(-c4ccc5nc(-c6ccc(OCC)cc6)[nH]c5c4)[nH]c3c2)CC1`, the growth was 65.1%. Still for that read-out and setting: to `COc1ccc(C(=O)COc2ccc(/C=C3\COc4ccc(OC)cc4C3=O)cc2)cc1` belongs 85.9%. In the case of `CC(=O)O[C@H]1C(=O)[C@@]2(C)[C@H]([C@H](OC(=O)c3ccccc3)[C@]3(O)C[C@H](OC(=O)[C@H](OC(=O)CCC(=O)OC4CCC(S/N=C(N)/N=C(\N)N(C)C)CC4)[C@@H](NC(=O)c4ccccc4)c4ccccc4)C(C)=C1C3(C)C)[C@]1(OC(C)=O)CO[C@@H]1C[C@@H]2O` (stereo partly specified), the growth is 75.6%. For `CCOc1ccc(-n2nc(C(=O)Nc3cc(OC)c(OC)c(OC)c3)nc2-c2cc(OC)c(OC)c(OC)c2)cc1`, the growth was 78.1%. Take `C=C1C(=O)O[C@H]2[C@H]1CC/C(COC(=O)c1cc3cc(OC)ccc3[nH]1)=C\CC[C@@]1(C)O[C@@H]21`: the growth is -68.3% (active). On to `COc1cc(Nc2cc(C)nc(N3CCN(c4ccnc5cc(Cl)ccc45)CC3)n2)cc(OC)c1`, for which the growth is 22.9%. `N#CN1CCC[C@H]1C(=O)N1CCc2c(-c3[nH]nc4ncccc34)cccc21`: the growth is -29.1% (active). Take `Cc1cc(C)nc(SC2=C(Nc3cccc(Cl)c3)C(=O)N(Cc3ccccc3)C2=O)n1`: the growth is 83% [30 µM]. In the case of `O=C(COc1cccc(/C=C2\COc3ccccc3C2=O)c1)Nc1nccs1`, the growth was 95.4%. `C=C(C)C(=O)Nc1ccc(NC(C)C)cc1`: the growth is 131%.
